Experimental data taken from ChEMBL document CHEMBL1961873, “Compounds: GSK PKIS; Assays: Nanosyn kinase panel” (2012).

Key:
[1] = biological target: Ribosomal protein S6 kinase alpha-6 (Homo sapiens) (UniProt Q9UK32); details: at 1 µM;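 further: each value is a mean inhibition of RSK4 from a GSK PKIS panel screen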
[2] = biological target: T1, Serine/threonine-protein kinase Sgk1 (Homo sapiens) (UniProt O00141); details: at 0.1 µM
T1 sequence (whole entry): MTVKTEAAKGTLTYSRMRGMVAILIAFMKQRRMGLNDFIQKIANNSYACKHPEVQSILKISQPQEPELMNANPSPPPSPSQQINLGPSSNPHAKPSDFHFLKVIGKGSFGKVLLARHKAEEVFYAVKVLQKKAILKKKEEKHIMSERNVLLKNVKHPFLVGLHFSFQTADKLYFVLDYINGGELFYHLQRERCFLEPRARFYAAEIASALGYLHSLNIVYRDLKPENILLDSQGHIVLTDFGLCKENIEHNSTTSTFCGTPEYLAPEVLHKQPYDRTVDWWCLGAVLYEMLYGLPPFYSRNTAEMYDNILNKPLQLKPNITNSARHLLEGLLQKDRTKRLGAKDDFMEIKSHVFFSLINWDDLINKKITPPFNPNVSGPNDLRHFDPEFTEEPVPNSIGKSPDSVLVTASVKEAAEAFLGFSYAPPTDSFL

[3] = biological target: T1, Serine/threonine-protein kinase Sgk1 (Homo sapiens); details: at 1 µM
[4] = biological target: T2, Serine/threonine-protein kinase Sgk2 (Homo sapiens) (UniProt Q9HBY8); details: at 0.1 µM
T2 sequence (whole entry): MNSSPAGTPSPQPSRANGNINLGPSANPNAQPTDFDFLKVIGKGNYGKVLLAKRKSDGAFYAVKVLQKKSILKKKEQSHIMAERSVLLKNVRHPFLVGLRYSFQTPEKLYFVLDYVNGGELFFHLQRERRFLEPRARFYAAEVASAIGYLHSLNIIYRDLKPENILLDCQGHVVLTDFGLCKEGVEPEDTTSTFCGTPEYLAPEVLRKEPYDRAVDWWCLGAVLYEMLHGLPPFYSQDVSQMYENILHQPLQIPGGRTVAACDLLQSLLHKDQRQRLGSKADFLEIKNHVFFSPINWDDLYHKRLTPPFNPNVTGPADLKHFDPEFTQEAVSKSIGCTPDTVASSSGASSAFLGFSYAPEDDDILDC

[5] = biological target: T2, Serine/threonine-protein kinase Sgk2 (Homo sapiens); details: at 1 µM
[6] = biological target: T3, Serine/threonine-protein kinase Sgk3 (Homo sapiens) (UniProt Q96BR1); details: at 0.1 µM
T3 sequence (whole entry): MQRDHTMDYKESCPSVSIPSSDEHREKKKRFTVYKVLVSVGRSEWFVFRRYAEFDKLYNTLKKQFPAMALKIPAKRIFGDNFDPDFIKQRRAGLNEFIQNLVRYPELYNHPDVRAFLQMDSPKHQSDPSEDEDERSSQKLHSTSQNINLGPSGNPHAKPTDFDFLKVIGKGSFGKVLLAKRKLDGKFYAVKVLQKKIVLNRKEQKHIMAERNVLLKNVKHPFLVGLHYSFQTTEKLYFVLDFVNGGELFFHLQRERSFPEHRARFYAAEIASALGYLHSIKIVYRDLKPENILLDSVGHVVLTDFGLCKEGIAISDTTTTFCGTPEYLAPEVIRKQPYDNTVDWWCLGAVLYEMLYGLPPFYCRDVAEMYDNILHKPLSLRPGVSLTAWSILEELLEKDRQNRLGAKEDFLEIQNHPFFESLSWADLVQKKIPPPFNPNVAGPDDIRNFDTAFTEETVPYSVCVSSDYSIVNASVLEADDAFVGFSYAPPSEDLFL

[7] = biological target: T3, Serine/threonine-protein kinase Sgk3 (Homo sapiens); details: at 1 µM
[8] = biological target: 5'-AMP-activated protein kinase catalytic subunit alpha-1 (Homo sapiens) (UniProt Q13131); details: at 0.1 µM
[9] = biological target: 5'-AMP-activated protein kinase catalytic subunit alpha-1 (Homo sapiens) (UniProt Q13131); details: at 1 µM
[10] = biological target: 5'-AMP-activated protein kinase catalytic subunit alpha-2 (Homo sapiens) (UniProt P54646); details: at 0.1 µM
[11] = biological target: 5'-AMP-activated protein kinase catalytic subunit alpha-2 (Homo sapiens) (UniProt P54646); details: at 1 µM
[12] = biological target: T4, NUAK family SNF1-like kinase 1 (Homo sapiens) (UniProt O60285); details: at 0.1 µM
T4 sequence (whole entry): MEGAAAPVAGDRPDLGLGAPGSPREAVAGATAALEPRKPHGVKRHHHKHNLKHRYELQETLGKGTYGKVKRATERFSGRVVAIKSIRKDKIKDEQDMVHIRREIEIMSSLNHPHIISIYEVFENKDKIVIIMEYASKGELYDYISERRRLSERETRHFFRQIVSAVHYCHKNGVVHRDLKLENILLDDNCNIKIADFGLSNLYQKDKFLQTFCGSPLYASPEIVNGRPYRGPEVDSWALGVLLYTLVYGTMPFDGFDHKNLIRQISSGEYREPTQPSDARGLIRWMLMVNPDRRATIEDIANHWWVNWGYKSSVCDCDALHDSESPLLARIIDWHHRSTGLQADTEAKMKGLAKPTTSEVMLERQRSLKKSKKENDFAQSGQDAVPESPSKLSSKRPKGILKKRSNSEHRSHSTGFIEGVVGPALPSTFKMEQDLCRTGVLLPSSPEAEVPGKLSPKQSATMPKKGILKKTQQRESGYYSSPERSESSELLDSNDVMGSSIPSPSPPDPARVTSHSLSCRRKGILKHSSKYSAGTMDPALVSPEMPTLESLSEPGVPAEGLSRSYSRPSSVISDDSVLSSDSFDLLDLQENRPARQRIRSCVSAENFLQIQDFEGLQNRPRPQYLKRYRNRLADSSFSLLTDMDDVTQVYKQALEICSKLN

[13] = biological target: T4, NUAK family SNF1-like kinase 1 (Homo sapiens); details: at 1 µM
[14] = biological target: T5, Serine/threonine-protein kinase BRSK1 (Homo sapiens) (UniProt Q8TDC3); details: at 0.1 µM
T5 sequence (whole entry): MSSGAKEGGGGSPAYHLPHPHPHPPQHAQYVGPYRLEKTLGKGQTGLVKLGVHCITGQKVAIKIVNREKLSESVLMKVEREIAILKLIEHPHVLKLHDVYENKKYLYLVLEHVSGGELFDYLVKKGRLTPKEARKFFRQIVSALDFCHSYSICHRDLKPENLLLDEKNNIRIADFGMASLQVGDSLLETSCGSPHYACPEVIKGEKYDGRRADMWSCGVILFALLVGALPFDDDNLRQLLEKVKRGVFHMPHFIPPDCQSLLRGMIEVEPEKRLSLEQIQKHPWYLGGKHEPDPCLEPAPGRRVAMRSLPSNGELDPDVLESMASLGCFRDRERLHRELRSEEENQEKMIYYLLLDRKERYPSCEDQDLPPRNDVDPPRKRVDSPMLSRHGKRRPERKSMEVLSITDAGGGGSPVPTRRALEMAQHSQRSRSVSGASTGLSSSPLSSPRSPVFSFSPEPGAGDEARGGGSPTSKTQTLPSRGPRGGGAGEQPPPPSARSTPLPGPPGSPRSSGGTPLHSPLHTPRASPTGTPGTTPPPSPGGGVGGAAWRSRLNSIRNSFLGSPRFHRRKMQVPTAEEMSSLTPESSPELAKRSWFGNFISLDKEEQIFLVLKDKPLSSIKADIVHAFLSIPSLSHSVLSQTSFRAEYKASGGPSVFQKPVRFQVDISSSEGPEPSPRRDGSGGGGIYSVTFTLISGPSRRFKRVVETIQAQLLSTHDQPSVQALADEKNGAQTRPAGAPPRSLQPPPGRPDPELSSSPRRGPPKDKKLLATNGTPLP

[15] = biological target: T5, Serine/threonine-protein kinase BRSK1 (Homo sapiens); details: at 1 µM
[16] = biological target: T6, Serine/threonine-protein kinase BRSK2 (Homo sapiens) (UniProt Q8IWQ3); details: at 0.1 µM
T6 sequence (whole entry): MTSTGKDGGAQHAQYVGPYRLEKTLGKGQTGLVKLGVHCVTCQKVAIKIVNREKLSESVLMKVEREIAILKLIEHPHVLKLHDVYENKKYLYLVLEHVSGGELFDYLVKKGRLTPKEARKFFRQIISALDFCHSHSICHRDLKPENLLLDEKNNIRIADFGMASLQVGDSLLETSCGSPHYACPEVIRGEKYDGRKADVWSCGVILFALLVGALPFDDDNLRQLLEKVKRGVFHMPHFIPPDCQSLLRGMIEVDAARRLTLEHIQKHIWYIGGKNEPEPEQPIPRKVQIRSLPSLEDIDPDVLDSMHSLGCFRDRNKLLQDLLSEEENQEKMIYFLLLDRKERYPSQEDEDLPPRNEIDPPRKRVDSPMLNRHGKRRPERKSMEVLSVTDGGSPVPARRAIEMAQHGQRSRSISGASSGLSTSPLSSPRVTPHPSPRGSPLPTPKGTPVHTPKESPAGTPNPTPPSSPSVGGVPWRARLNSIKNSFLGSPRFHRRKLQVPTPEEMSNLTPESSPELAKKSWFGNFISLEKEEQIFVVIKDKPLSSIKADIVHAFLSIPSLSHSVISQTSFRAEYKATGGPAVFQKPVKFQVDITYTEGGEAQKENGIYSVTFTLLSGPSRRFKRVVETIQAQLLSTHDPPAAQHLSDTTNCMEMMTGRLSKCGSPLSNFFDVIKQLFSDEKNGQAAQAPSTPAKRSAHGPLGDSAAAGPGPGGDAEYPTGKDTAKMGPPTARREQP

[17] = biological target: T6, Serine/threonine-protein kinase BRSK2 (Homo sapiens); details: at 1 µM
[18] = biological target: Calcium/calmodulin-dependent protein kinase type 1D (Homo sapiens) (UniProt Q8IU85); details: at 0.1 µM
[19] = biological target: Calcium/calmodulin-dependent protein kinase type 1D (Homo sapiens) (UniProt Q8IU85); details: at 1 µM
[20] = biological target: Calcium/calmodulin-dependent protein kinase type II subunit alpha (Homo sapiens) (UniProt Q9UQM7); details: at 0.1 µM;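 further: reported values are averages (mean inhibition of CAMK2A)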
Sequence of Calcium/calmodulin-dependent protein kinase type II subunit alpha (Homo sapiens) (Q9UQM7 whole entry): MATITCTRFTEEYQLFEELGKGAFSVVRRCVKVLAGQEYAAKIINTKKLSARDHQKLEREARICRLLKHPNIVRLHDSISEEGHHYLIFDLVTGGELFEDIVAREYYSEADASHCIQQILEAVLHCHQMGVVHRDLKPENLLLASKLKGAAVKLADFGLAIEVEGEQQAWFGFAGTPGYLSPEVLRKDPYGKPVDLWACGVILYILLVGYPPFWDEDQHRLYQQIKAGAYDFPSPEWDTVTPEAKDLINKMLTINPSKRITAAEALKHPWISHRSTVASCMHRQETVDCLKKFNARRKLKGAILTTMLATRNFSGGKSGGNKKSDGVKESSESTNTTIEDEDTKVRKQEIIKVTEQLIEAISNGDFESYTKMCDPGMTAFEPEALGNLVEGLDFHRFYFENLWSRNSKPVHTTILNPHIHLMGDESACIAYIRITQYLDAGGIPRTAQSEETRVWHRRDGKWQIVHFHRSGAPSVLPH

Sequence of Ribosomal protein S6 kinase alpha-6 (Homo sapiens) (Q9UK32 whole entry): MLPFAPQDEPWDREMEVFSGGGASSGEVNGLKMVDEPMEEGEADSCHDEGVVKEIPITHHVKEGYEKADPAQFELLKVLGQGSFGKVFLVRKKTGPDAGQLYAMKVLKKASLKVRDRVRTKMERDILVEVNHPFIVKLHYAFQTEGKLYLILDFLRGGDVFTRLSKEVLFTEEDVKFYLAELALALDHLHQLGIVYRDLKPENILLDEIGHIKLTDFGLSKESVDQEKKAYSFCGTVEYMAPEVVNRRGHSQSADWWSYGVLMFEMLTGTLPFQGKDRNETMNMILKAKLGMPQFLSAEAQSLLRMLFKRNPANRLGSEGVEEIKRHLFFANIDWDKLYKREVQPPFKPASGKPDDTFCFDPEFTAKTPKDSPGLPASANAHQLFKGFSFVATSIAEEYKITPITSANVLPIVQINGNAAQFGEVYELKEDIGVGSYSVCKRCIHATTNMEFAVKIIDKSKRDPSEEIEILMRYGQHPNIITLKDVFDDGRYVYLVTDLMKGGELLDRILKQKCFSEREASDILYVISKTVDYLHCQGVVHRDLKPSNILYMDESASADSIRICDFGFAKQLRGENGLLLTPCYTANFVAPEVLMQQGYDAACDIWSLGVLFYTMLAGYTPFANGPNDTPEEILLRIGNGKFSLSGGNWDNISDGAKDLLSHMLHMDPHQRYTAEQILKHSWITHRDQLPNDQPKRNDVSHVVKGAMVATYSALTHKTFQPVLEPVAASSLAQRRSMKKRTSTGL
Sequence of Calcium/calmodulin-dependent protein kinase type 1D (Homo sapiens) (Q8IU85 whole entry, looked up): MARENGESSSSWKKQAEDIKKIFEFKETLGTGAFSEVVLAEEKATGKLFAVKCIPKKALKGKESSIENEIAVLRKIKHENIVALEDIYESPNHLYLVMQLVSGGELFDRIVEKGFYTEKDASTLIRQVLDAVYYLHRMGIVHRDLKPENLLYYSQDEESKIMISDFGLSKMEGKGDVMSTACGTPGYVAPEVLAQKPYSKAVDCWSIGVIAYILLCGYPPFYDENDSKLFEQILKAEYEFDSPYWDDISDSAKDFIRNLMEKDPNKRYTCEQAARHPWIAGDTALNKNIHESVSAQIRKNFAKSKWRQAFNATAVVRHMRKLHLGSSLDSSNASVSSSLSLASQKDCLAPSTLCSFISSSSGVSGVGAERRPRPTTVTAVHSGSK
Sequence of 5'-AMP-activated protein kinase catalytic subunit alpha-2 (Homo sapiens) (P54646 whole entry, looked up): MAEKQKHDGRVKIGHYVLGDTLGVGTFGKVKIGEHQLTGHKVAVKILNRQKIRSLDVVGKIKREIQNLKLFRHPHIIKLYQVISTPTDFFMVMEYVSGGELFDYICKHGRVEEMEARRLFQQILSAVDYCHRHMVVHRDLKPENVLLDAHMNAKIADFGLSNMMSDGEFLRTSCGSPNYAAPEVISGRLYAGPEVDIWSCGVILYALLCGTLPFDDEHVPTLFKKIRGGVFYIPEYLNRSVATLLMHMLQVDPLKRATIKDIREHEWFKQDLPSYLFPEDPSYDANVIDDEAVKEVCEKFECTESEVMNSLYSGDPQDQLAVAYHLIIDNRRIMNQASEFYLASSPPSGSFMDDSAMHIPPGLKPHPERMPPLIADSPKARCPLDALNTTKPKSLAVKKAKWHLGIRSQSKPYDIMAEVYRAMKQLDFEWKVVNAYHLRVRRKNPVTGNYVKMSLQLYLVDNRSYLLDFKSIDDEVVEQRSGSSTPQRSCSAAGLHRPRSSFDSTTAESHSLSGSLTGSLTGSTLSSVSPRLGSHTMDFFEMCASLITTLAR
Sequence of 5'-AMP-activated protein kinase catalytic subunit alpha-1 (Homo sapiens) (Q13131 whole entry, looked up): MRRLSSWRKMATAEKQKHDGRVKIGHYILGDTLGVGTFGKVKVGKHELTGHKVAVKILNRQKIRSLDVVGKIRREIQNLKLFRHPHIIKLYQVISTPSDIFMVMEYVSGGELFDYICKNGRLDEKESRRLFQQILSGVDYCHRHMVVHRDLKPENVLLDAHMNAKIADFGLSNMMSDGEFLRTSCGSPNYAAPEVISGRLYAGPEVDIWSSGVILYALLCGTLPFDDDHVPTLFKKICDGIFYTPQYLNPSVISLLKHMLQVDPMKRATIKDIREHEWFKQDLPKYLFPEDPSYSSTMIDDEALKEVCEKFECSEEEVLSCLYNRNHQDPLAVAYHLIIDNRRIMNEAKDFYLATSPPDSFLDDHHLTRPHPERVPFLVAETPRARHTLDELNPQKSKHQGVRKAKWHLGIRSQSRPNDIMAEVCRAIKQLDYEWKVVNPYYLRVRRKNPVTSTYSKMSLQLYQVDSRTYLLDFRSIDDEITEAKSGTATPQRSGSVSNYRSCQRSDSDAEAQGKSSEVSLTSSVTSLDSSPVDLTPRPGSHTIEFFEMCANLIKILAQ

| SMILES | inhibition [1] [%] | inhibition [2] [%] | inhibition [3] [%] | inhibition [4] [%] | inhibition [5] [%] | inhibition [6] [%] | inhibition [7] [%] | inhibition [8] [%] | inhibition [9] [%] | inhibition [10] [%] | inhibition [11] [%] | inhibition [12] [%] | inhibition [13] [%] | inhibition [14] [%] | inhibition [15] [%] | inhibition [16] [%] | inhibition [17] [%] | inhibition [18] [%] | inhibition [19] [%] | inhibition [20] [%] |
| --- | --- | --- | --- | --- | --- | --- | --- | --- | --- | --- | --- | --- | --- | --- | --- | --- | --- | --- | --- | --- |
| COc1cccc(-c2c[nH]c3c(N/N=C/c4ccncc4)ncnc23)c1 | 10.6 | 4.36 | 19.1 | 4.85 | 18.2 | 2.69 | 1.84 | 1.39 | 6.84 | 0.02 | 7.68 | 4.85 | 38.5 | 3.83 | 21.4 | 4.82 | 29.8 | 2.11 | 4.07 | 3.48 |
| Clc1ccc(-c2nn3ncccc3c2-c2ccnc(Nc3ccccc3)n2)cc1 | 1.59 | 3.14 | 1.09 | 1.58 | 0.53 | 1.92 | -1.01 | 0.45 | 0.54 | 1.86 | 2.26 | 0.79 | 4.21 | 0.06 | 1.52 | -0.16 | -0.21 | 2.4 | 1.17 | 0.95 |
| CN1CCC(n2cnc(-c3ccc(F)cc3)c2-c2ccnc(N)n2)CC1 | 3.17 | 2.03 | 5.81 | 0.15 | 7.47 | 2.25 | 2.99 | 2.2 | 7.91 | -1.23 | 3.56 | -0.55 | 5.58 | 1.29 | 1.45 | 1.08 | 7.04 | 0.79 | 1.05 | 2.13 |
| CCn1c(-c2nonc2N)nc2c(C#CC(C)(C)O)nc(OC[C@H](N)c3ccccc3)cc21 | 7.07 | 1.86 | 3.49 | 5.31 | 13.4 | 31.1 | 57.7 | 17.7 | 65.7 | 4.97 | 15 | 7 | 47.3 | 0.45 | 1.15 | -0.02 | 5.58 | 0.96 | 4.5 | 2.34 |
| Fc1cccc(COc2ccc(Nc3ncnc4sc(-c5ccco5)cc34)cc2Cl)c1 | 1.67 | 2.84 | 3.04 | 1.55 | 0.68 | 4.19 | 4.61 | 2.46 | 4.38 | 4.1 | 5.24 | 1.97 | 6.27 | 0.38 | 7.21 | 4.09 | 7.5 | -0.77 | -1.08 | 1.16 |
| CCCN1CCC(c2ccc(Nc3nc(Nc4cc(F)ccc4C(N)=O)c4cc[nH]c4n3)c(OC)c2)CC1 | 63.4 | 3.17 | 13.8 | 4.48 | 5.14 | 3.22 | 4.03 | 5.5 | 26.9 | 3.42 | 13.2 | 31.8 | 62.8 | 0.82 | 2.49 | 2.24 | 6.88 | 22.9 | 71.5 | 8.79 |
| Fc1ccc(-c2cc(-c3c[nH]nc3-c3ccccn3)ccn2)cc1 | 0.89 | 3.85 | 5.98 | 3.86 | 0.65 | 5.08 | 4.1 | 4.84 | 4.83 | 2.6 | 1.61 | -0.78 | -3.39 | -0.21 | 0.81 | 1.49 | 1.96 | -2.23 | -1.28 | 3.34 |
| c1ccc(-c2nc3n(c2-c2ccc4c(c2)OCO4)CCC3)nc1 | 0.77 | 1.69 | 3.45 | 2.66 | 2.94 | 2.37 | 3.36 | 1.01 | 2.34 | 3.38 | 3.64 | 4.41 | -1.66 | 1.42 | 2.54 | 1.52 | 4.23 | 0.16 | 0.16 | -0.46 |
| CC(C)COC(=O)c1ccc2c(c1)/C(=C/Nc1ccc(S(N)(=O)=O)cc1)C(=O)N2 | 39.3 | 1.25 | 19 | 1.33 | 1.89 | 1.37 | 3.19 | 23.4 | 72.3 | 5.83 | 36.3 | 29.6 | 75.6 | 5.38 | 38 | 10.1 | 50.1 | 1.82 | 7.89 | 0.26 |
| COc1ccc2[nH]c3c4[nH]c5ccc(OC)cc5c4c4c(c3c2c1)C(=O)NC4=O | 88 | 21.8 | 63.8 | 16.6 | 59.4 | 9.76 | 40.2 | 37 | 78 | 17.9 | 51.6 | 78 | 77.3 | 71.3 | 102 | 92.2 | 94.9 | 6.96 | 39.6 | 6.99 |
